Measurements as given in PubChem BioAssay (Tox21).
“And” between values parts separate entries of the source, which are not always exact repeats. Equal values may be shown once. A number with no mark means an inactive call. Results filed as inconclusive are left out. Where a call stands in place of a potency, no number is given. The source made the active and inactive calls. Unless noted, the call rests on the fitted dose curve; in most records, active means well fitted curve in the direction sought with a large enough effect in the repeat runs; inconclusive means weak or mixed curves; inactive means no such curve, though single readings can be large; an effect the other way counts as inactive or inconclusive.

Columns and labels:
[1] = A CellTox Green Cytotoxicity Assay to monitor cytotoxicity in HepG2 cells - 0 hour (AID 1224882); further: nearly all actives have a fitted effect of over 35% in size
In short: (§1)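 Read-out is fluorescence of a cyanine dye excluded from live cells that stains DNA of dead HepG2 cells, with signal proportional to cytotoxicity. Plates were read at 0, 8, 16, 24, 32 and 40 h after compound addition.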

[2] = A CellTox Green Cytotoxicity Assay to monitor cytotoxicity in HepG2 cells - 32 hour (AID 1224883); further: nearly all actives have a fitted effect of over 50% in size; further: potency means the concentration at half of the fitted maximal effect
In short: as §1

[3] = qHTS RealTime-Glo MT Cell Viability Assay in HepG2 cells - 16 hour (AID 1224885); further: nearly all actives have a fitted effect of over 50% in size; further: potency means the concentration at half of the fitted maximal effect
In short: (§2)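 HepG2 cells (600/well) were dispensed with RealTime-Glo reagents, incubated 5 h at 37 °C, then treated with compounds in DMSO for up to 40 h. Nonlytic NanoLuc luminescence reflecting viable cells was read at each stated time point.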

[4] = qHTS RealTime-Glo MT Cell Viability Assay in HepG2 cells - 0 hour (AID 1224889); further: nearly all actives have a fitted effect of over 50% in size; further: potency means the concentration at half of the fitted maximal effect
In short: as §2

[5] = A CellTox Green Cytotoxicity Assay to monitor cytotoxicity in HepG2 cells - 8 hour (AID 1224890); further: nearly all actives have a fitted effect of over 45% in size
In short: as §1

[6] = qHTS assay to identify small molecule antagonists of the estrogen receptor alpha (ER-alpha) signaling pathway using the BG1 cell line in the presence of 0.1 nM 17-beta-estradiol - cell viability counter screen (AID 1259241); further: nearly all actives have a fitted effect of over 40% in size; further: potency means the concentration at half of the fitted maximal effect
In short: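 Estradiol-stimulated (0.1 nM) VM7Luc4E2 cells exposed to compounds 22 hr; viability measured by fluorescence of cleaved CellTiter-Fluor substrate after 30 min.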

[7] = qHTS assay to identify small molecule antagonists of the androgen receptor (AR) signaling pathway using the MDA cell line in the presence of 0.5 nM R1881 - cell viability counter screen (AID 1259242); further: nearly all actives have a fitted effect of over 45% in size
In short: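 Counter screen for cytotoxicity run in the same wells as the AR antagonist reporter screen: MDA-kb2 cells were treated 16 hr with test compounds and 0.5 nM R1881, then live-cell protease activity was measured by fluorescence.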

[8] = target: Estrogen receptor (Homo sapiens) (UniProt P03372); experiment: qHTS assay to identify small molecule antagonists of the estrogen receptor alpha (ER-alpha) signaling pathway using the BG1 cell line in the presence of 0.1 nM 17-beta-estradiol (AID 1259244); further: nearly all actives have a fitted effect of over 50% in size; further: potency means the concentration at half of the fitted maximal effect
In short: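 Cells: VM7Luc4E2, endogenous ER-alpha, 4x ERE-luc stable. Pre-culture 5 d, phenol red-free, charcoal-stripped FBS. Plated 24 h, compound + E2 0.1 nM final, 22 h 37C/5% CO2. Readout ONE-Glo luminescence.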

[9] = qHTS assay to identify small molecule HDAC inhibitors (AID 1259364); further: nearly all actives have a fitted effect of over 45% in size; further: potency means the concentration at half of the fitted maximal effect
In short: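 Luminescence from a cell-permeant luminogenic class I/II HDAC substrate reports endogenous deacetylase activity in intact HCT-116 cells treated with compounds for 2 h.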

[10] = qHTS assay to identify small molecule HDAC inhibitors - cell viability counter screen (AID 1259365)
In short: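 After overnight seeding at 1,500 cells per well, wild-type HCT-116 cultures took up compounds in DMSO for 2hr at 37 C. Viable cell content came from luminescence with CellTiter-Glo.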

[11] = qHTS assay to identify small molecule agonists of the sonic hedgehog signaling (Shh) pathway - cell viability counter screen (AID 1259366); further: nearly all actives have a fitted effect of over 50% in size; further: potency means the concentration at half of the fitted maximal effect
In short: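 Same-well cytotoxicity read. Gli1-Luc reporter 3T3 cells; compounds 24hr, 37C/5% CO2; CellTiter-Fluor fluorescence.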

[12] = qHTS assay to identify small molecule agonists of the sonic hedgehog signaling (Shh) pathway (AID 1259368; calls by dose curve;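 further: NIH/3T3-derived 3T3Gli1-Luc cells carrying a stable Gli1-driven firefly luciferase reporter; series mostly up to about 92 µM; nearly all actives have a fitted effect of over 15% in size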)
In short: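 3T3Gli1-Luc (NIH/3T3 clone, stable Gli1-Luc); 4 hr pre-incubation, then cpd in DMSO 24 hr, 37 C/5% CO2; luciferase reagent 30 min RT; luminescence.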

[13] = qHTS RealTime-Glo MT Cell Viability Assay in HEK293 cells - 24 hour (AID 1224886); further: nearly all actives have a fitted effect of over 50% in size; further: potency means the concentration at half of the fitted maximal effect
In short: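 HEK293 cells seeded with NanoLuc/prosubstrate reagent, rested 5 h at 37 C, then dosed and kept at 37 C up to 40 h. Nonlytic real-time luminescence from viable cells read at 0, 8, 16, 24, 32 and 40 h.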

[14] = qHTS RealTime-Glo MT Cell Viability Assay in HEK293 cells - 8 hour (AID 1224887); further: nearly all actives have a fitted effect of over 50% in size; further: potency means the concentration at half of the fitted maximal effect
In short: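 Cells were seeded together with NanoLuc luciferase and a prosubstrate that viable cells reduce to a luciferase substrate. After a 5 h incubation at 37 C/5% CO2, compounds were added and luminescence was measured repeatedly during 40 h of treatment.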

[15] = A CellTox Green Cytotoxicity Assay to monitor cytotoxicity in HEK293 cells - 16 hour (AID 1224888); further: nearly all actives have a fitted effect of over 35% in size; further: potency means the concentration at half of the fitted maximal effect
In short: (§3)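 Nonlytic real-time cytotoxicity: HEK293 + CellTox Green reagent plated, 5 h preincubation, pintool compound addition (23 nL in DMSO), 37 C for 40 h, fluorescence measured at successive time points.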

[16] = qHTS assay to identify small molecule antagonists of the sonic hedgehog signaling (Shh) pathway (AID 1259369; calls by dose curve; further: nearly all actives have a fitted effect of over 45% in size; further: potency means the concentration at half of the fitted maximal effect)
In short: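 3T3Gli1-Luc, conditioned-medium-stimulated, 24hr cpd, 37C/5% CO2; Gli1-driven firefly Luc luminescence after 30min RT with luciferase reagent. Cells plated 4hr before cpd.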

[17] = A CellTox Green Cytotoxicity Assay to monitor cytotoxicity in HEK293 cells - 8 hour (AID 1224884); further: nearly all actives have a fitted effect of over 35% in size; further: potency means the concentration at half of the fitted maximal effect
In short: as §3

[18] = target: Androgen receptor (Homo sapiens) (UniProt P10275); experiment: qHTS assay to identify small molecule antagonists of the androgen receptor (AR) signaling pathway using the MDA cell line in the presence of 0.5 nM R1881 (AID 1259243); further: nearly all actives have a fitted effect of over 50% in size; further: potency means the concentration at half of the fitted maximal effect
In short: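 Luciferase luminescence is the read-out: compounds are tested for suppressing 0.5 nM R1881-driven MMTV reporter activity in MDA-kb2 cells after 16 hr at 37C.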

[19] = qHTS assay to identify small molecule phospholipidosis (PLD) inducers (AID 1259344; active means well fitted curve in the direction sought with a large enough effect; an effect the other way counts as inactive or inconclusive)
In short: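 Quantitative HTS in HepG2: compound plus LipidTOX Red dye for 24 h, paraformaldehyde fixation with Hoechst 33342, widefield high-content imaging; amiodarone as positive and DMSO as negative control.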

[20] = qHTS assay to identify small molecule antagonists of the sonic hedgehog signaling (Shh) pathway - cell viability counter screen (AID 1259367); further: nearly all actives have a fitted effect of over 55% in size; further: potency means the concentration at half of the fitted maximal effect
In short: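 Seed 3T3 Gli1-Luc cells at 2,000 per well; incubate 4 hr; add compound in DMSO, then conditioned medium; incubate at 37C with 5% CO2; add CellTiter-Fluor after 23 hr; read fluorescence 1 hr later.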

Sequence of Androgen receptor (Homo sapiens) (P10275 whole entry, looked up): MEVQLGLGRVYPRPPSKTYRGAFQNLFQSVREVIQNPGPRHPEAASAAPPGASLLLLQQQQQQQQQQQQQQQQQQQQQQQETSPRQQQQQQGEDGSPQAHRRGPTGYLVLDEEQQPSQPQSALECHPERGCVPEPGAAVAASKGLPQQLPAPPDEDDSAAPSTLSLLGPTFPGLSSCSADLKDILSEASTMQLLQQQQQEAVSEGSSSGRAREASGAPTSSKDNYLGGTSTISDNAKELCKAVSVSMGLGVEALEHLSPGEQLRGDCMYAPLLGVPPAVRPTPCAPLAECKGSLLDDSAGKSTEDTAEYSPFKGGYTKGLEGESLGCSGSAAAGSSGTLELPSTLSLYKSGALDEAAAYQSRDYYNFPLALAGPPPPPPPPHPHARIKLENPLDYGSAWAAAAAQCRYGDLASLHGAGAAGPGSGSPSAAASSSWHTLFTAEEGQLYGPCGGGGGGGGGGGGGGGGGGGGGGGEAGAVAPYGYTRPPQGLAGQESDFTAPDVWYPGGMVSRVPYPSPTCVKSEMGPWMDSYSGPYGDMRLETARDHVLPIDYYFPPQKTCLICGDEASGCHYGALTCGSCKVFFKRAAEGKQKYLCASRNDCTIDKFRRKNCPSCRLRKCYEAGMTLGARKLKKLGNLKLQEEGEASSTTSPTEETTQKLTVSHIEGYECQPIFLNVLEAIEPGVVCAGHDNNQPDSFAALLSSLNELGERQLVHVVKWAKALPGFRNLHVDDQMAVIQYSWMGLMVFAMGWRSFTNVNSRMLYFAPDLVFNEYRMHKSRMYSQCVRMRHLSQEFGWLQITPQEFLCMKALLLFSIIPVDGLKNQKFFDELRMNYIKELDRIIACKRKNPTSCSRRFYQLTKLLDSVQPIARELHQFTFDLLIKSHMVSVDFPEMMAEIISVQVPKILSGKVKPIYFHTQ
Sequence of Estrogen receptor (Homo sapiens) (P03372 whole entry, looked up): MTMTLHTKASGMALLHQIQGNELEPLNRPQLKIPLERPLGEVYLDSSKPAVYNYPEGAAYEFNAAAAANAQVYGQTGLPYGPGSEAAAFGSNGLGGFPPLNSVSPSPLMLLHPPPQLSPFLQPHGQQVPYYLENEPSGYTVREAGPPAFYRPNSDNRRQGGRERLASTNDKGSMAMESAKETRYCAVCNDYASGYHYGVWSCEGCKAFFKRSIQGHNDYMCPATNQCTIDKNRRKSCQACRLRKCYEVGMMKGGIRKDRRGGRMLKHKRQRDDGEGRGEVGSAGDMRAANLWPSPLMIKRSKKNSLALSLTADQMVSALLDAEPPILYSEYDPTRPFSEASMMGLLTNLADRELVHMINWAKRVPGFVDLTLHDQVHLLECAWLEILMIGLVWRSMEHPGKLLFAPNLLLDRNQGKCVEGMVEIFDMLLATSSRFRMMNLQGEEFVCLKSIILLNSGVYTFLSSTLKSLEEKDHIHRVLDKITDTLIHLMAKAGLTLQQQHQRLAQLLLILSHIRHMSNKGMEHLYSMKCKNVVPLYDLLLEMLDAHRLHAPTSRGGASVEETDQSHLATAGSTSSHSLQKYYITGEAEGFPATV

| SMILES | Potency [1] | Potency [2] | Potency [3] | Potency [4] | Potency [5] | Potency [6] | Potency [7] | Potency [8] | Potency [9] | Potency [10] | Potency [11] | Potency [12] | Potency [13] | Potency [14] | Potency [15] | Potency [16] | Potency [17] | Potency [18] | Potency [19] | Potency [20] |
| --- | --- | --- | --- | --- | --- | --- | --- | --- | --- | --- | --- | --- | --- | --- | --- | --- | --- | --- | --- | --- |
| Nc1ccc(Cl)cc1C(=O)c1ccccc1 | inactive | inactive | inactive | inactive | inactive | inactive | inactive | inactive | inactive | inactive | inactive | inactive |  |  |  |  |  |  |  |  |
| CC(C)C1CCC(Cc2ccc(Cl)cc2)C1(O)Cn1cncn1 (stereo not given) | inactive | 43.2 µM (active) | 34.3 µM (active) | inactive |  | inactive |  | 48.1 µM (active) | inactive | inactive | 48.1 µM (active) | inactive | 12.2 µM (active) | 13.7 µM (active) | inactive | 17.1 µM (active) |  |  |  |  |
| COc1cccc(C(=O)CCN[C@@H](C)[C@H](O)c2ccccc2)c1 | inactive |  |  | inactive | inactive | inactive |  |  | inactive | inactive |  | inactive |  | inactive |  | 23.7 µM (active) | inactive | 29.8 µM (active) |  |  |
| Oc1ccc(C2(c3ccc(O)cc3)CCCCC2)cc1 | inactive |  | inactive | inactive | inactive | inactive | inactive |  | inactive | inactive | 25.9 µM (active) | inactive |  |  |  |  |  |  |  |  |
| Nc1ccccc1C(=O)Oc1ccc2ccccc2c1 | inactive |  | inactive | inactive | inactive | inactive | inactive | inactive | 8.63 µM (active) | inactive |  | inactive |  |  | inactive |  | inactive | inactive |  |  |
| CC(=O)OC1(c2ccccc2)CCN(CCc2ccccc2)CC1 | inactive |  | inactive | inactive | inactive |  | inactive |  | inactive | inactive |  | inactive | 28.2 µM (active) |  | inactive |  | inactive |  |  |  |
| O=[N+]([O-])c1c2ccccc2cc2ccccc12 | inactive |  | inactive | inactive | inactive | inactive | inactive | inactive |  | inactive |  | inactive | inactive | inactive | 5.43 µM (active) | 67.8 µM (active) | inactive |  |  |  |
| C[C@]12CC[C@@H]3c4ccc(OC(=O)N(CCCl)CCCl)cc4CC[C@H]3[C@@H]1CC[C@@H]2O |  | inactive | inactive | inactive |  | inactive | inactive |  | inactive | inactive | inactive | inactive | inactive | inactive | inactive | inactive | inactive |  | inactive | inactive |
| CC1(C)CC/C(=C/c2ccc(Cl)cc2)C1(O)Cn1cncn1 (stereo not given) | inactive |  | inactive | inactive | inactive |  | inactive | 68.2 µM (active) | inactive | inactive |  | inactive | 24.4 µM (active) |  |  |  | inactive | 1.21 µM (active) | inactive |  |
| ClC1=C(Cl)C2(Cl)C3C(Cl)C(Cl)CC3C1(Cl)C2(Cl)Cl (stereo not given) | inactive |  |  | inactive |  | inactive | inactive | inactive | inactive | inactive |  | inactive | 48.8 µM (active) | 48.8 µM (active) and 49 µM (active) | 54.8 µM (active) | inactive | 54.8 µM (active) | 60.9 µM (active) and 48.6 µM (active) |  |  |
| CSCCCN=C=S | inactive |  |  | inactive | inactive | inactive | inactive |  | inactive |  | inactive | inactive |  | inactive | inactive |  | inactive |  |  | inactive |
| [Cl][Sb]([Cl])[Cl] | inactive |  |  | inactive | inactive | 27.3 µM (active) |  |  | inactive | inactive |  | inactive |  | inactive | inactive |  | inactive |  |  |  |
| CC(C)(C)C(O)C(Oc1ccc(-c2ccccc2)cc1)n1cncn1 (stereo not given) | inactive |  | inactive | inactive | inactive | inactive | inactive |  | inactive | inactive | 30.6 µM (active) | inactive | 43.6 µM (active) |  | inactive | 12.2 µM (active) | inactive | 30.6 µM (active) |  |  |
| CC(C)CC(C)Nc1ccc(Nc2ccccc2)cc1 (stereo not given) | inactive |  |  | 24.1 µM (active) | inactive | 53.5 µM (active) |  |  | inactive | inactive | 26.8 µM (active) | inactive | 21.5 µM (active) | 19.2 µM (active) | inactive |  | inactive |  |  | 16.9 µM (active) |
| CCCCOCN(C(=O)CCl)c1c(CC)cccc1CC | inactive |  |  | inactive | inactive | inactive | inactive | inactive | inactive | inactive |  | inactive | inactive |  | inactive |  | inactive | 30.6 µM (active) |  | 61.1 µM (active) |
| Clc1ccc(C(Cl)(Cl)Cl)c(Cl)c1 | inactive |  | inactive | inactive | inactive | inactive | inactive |  | inactive | inactive | inactive | inactive |  | inactive |  | inactive |  |  |  | inactive |
